PubChem BioAssay (Tox21)
Records with an inconclusive call do not appear. Entries that show only a call come without a potency. Some structures have more than one record in an assay (separate samples or runs), and their calls can disagree. Activity calls are given as the source filed them. Unless noted, calls come from the whole dose curve; as a rule, active = well fitted curve in the direction sought with a large enough effect in the repeat runs; inconclusive = weak or mixed curves; inactive = no such curve, though single readings can be large; an effect the other way counts as inactive or inconclusive.

Experiments:
[1] = qHTS assay to identify small molecule antagonists of the androgen receptor (AR) signaling pathway using the MDA cell line in the presence of 0.5 nM R1881 - cell viability counter screen (AID 1259242); note: nearly all actives have a fitted effect of over 45% in size
How it was run: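 Human breast carcinoma MDA-kb2 cells, cultured without CO2, receive compounds alongside 0.5 nM (final) R1881 agonist. After 16 hr at 37C, viability is taken as live-cell protease signal.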

[2] = qHTS assay to identify small molecule HDAC inhibitors (AID 1259364);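 note: wild-type HCT-116 cells with endogenous class I/II HDAC activity; top concentration of the series differs between compounds; nearly all actives have a fitted effect of over 45% in size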
How it was run: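 After a 2 hr compound incubation (37C, 5% CO2), HCT-116 cells seeded at 1,500/well the day before received HDAC-Glo reagent; signal read as luminescence after 30 min at room temperature.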

[3] = qHTS assay to identify small molecule agonists of the sonic hedgehog signaling (Shh) pathway - cell viability counter screen (AID 1259366); note: nearly all actives have a fitted effect of over 50% in size
How it was run: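 CellTiter-Fluor fluorescence read-out, 1 hr at 37C, added after 23hr compound exposure. Cells: 3T3 Gli1-Luc, an NIH/3T3 clone with stably integrated Gli1-Luc reporter, plated 4hr before compound.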

[4] = qHTS assay to identify small molecule antagonists of the sonic hedgehog signaling (Shh) pathway - cell viability counter screen (AID 1259367); note: nearly all actives have a fitted effect of over 55% in size
How it was run: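 Tox21 library chemicals were tested on a Gli1-Luc NIH/3T3 clone (2,000 cells/well) stimulated by conditioned medium; viability was quantified as fluorescence from CellTiter-Fluor reagent added at 23 hr.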

[5] = qHTS assay to identify small molecule agonists of the sonic hedgehog signaling (Shh) pathway (AID 1259368; calls by dose curve;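 note: NIH/3T3-derived 3T3Gli1-Luc cells carrying a stable Gli1-driven firefly luciferase reporter; series mostly up to about 92 µM; nearly all actives have a fitted effect of over 15% in size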)
How it was run: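 Stable NIH/3T3 Gli1-Luc reporter clone; 24 hr cpd exposure after a 4 hr settling period; luminescence endpoint.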

[6] = qHTS assay to identify small molecule antagonists of the sonic hedgehog signaling (Shh) pathway (AID 1259369; calls by dose curve; note: nearly all actives have a fitted effect of over 45% in size)
How it was run: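 Gli1 transcriptional reporter (firefly Luc) in NIH/3T3 background, conditioned-medium activated. 24hr exposure, luminescence endpoint.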

[7] = qHTS assay to identify small molecule agonists of the androgen receptor (AR) signaling pathway in the presence of an antagonist - cell viability counter screen (AID 1259379);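 note: MDA-kb2 human breast cancer cells carrying an MMTV luciferase reporter; series mostly up to about 92 µM; nearly all actives have a fitted effect of over 25% in size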
How it was run: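 Counter screen for cell viability run in parallel with the AR agonist-mode luciferase assay. MDA-kb2 cells were co-treated with nilutamide (3.0uM final) and compounds, then incubated 16 hr at 37C, and CellTiter-Fluor fluorescence was measured.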

[8] = qHTS assay to identify small molecule agonists of the estrogen receptor beta (ER-beta) signaling pathway - cell viability counter screen (AID 1259380); note: nearly all actives have a fitted effect of over 30% in size
How it was run: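 In this qHTS counter screen, HEK293T cells carrying an ER-beta/UAS beta-lactamase reporter, grown in 2% charcoal-stripped FBS, received compound for 16 hr; ATP-based CellTiter-Glo luminescence was then read after 30 min at room temperature.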

[9] = qHTS assay to identify small molecule antagonists of the estrogen receptor beta (ER-beta) signaling pathway - cell viability counter screen (AID 1259382); note: series mostly up to about 92 µM; nearly all actives have a fitted effect of over 55% in size
How it was run: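 HEK293T ER-beta-UAS-bla, 2% charcoal-stripped FBS; compounds + 1nM E2 16 hr 37C; CellTiter-Glo luminescence, 30 min RT.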

[10] = qHTS assay to identify small molecule agonists or antagonists of the thyroid stimulating hormone receptor (TSHR) signaling pathway - wild type cell line counter screen (AID 1259384; calls by dose curve)
How it was run: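 Wild-type Hek293 cells, 800/well, 18 h at 37C, then compound with Ro20-1724 for 30 min RT. cAMP by HTRF (cAMP-d2/anti-cAMP cryptate), 1 h RT, fluorescence read. 15 concentrations, triplicates.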

[11] = molecular target: Thyrotropin receptor (Homo sapiens) (UniProt P16473); experiment: qHTS assay to identify small molecule antagonists of the thyroid stimulating hormone receptor (TSHR) signaling pathway (AID 1259385; calls by dose curve; note: nearly all actives have a fitted effect of over 20% in size)
How it was run: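 TSHR-HEK293 cells (800/well) plated 18 h, then compounds with Ro20-1724 and TSH at 1.5 ng/mL final, 30 min at room temperature. cAMP quantified by HTRF (cAMP-d2/anti-cAMP-cryptate, 1 h); 15 concentrations in triplicate.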

[12] = qHTS assay to identify small molecule agonists of the estrogen receptor alpha (ER-alpha) signaling pathway in the presence of an antagonist - cell viability counter screen (AID 1259386);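 note: series mostly up to about 92 µM; cells exposed to compounds for 22 h at 37 °C before the viability read; nearly all actives have a fitted effect of over 30% in size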
How it was run: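 Steps: 5-day stripped-FBS culture; seed and incubate 24hr; add ICI-182,780 (10.0nM final); pin 15-point compound titration; incubate 22hr at 37C; add CellTiter-Fluor at 21hr; read fluorescence.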

[13] = molecular target: Progesterone receptor (Homo sapiens) (UniProt P06401); experiment: qHTS assay to identify small molecule agonists of the progesterone receptor (PR) signaling pathway (AID 1346784; calls by dose curve; note: nearly all actives have a fitted effect of over 30% in size)
How it was run: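 HEK 293T PR-UAS-bla reporter cells, 2% charcoal-stripped FBS; 6 hr settle at 37C/5% CO2, compound (DMSO) 16 hr, LiveBLAzer B/G FRET substrate 2 hr RT, fluorescence intensity read.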

[14] = molecular target: Androgen receptor (Homo sapiens) (UniProt P10275); experiment: qHTS assay to identify small molecule agonists of the androgen receptor (AR) signaling pathway in the presence of an antagonist (AID 1259381; calls by dose curve; note: nearly all actives have a fitted effect of over 15% in size)
How it was run: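 AR antagonist background: nilutamide 3.0uM final. Cell line: MDA-kb2, MMTV-driven luciferase, responsive to both AR and GR. Exposure 16hr, 37C, no CO2; ONE-Glo luminescence.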

[15] = qHTS assay to identify small molecule HDAC inhibitors - cell viability counter screen (AID 1259365); note: series mostly up to about 92 µM; nearly all actives have a fitted effect of over 50% in size
How it was run: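 HCT-116 (wild type), 1,500 cells/well, overnight 37C/5% CO2; compound in DMSO 2hr; CellTiter-Glo 30min RT; luminescence read.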

[16] = molecular target: Estrogen receptor beta (Homo sapiens) (UniProt Q92731); experiment: qHTS assay to identify small molecule agonists of the estrogen receptor beta (ER-beta) signaling pathway (AID 1259377; active = well fitted activation curve with a large enough effect in the signal ratio in the repeat runs, not every such curve was filed as active; the % refers to the signal ratio; note: potency is the fitted concentration of half-maximal effect)
How it was run: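 Beta-lactamase reporter readout: fluorescence of LiveBLAzer B/G FRET substrate after 2 h at room temperature, following 16 h compound treatment of ER-beta-UAS-bla HEK293T cells at 37C in 2% charcoal-stripped FBS medium.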

[17] = molecular target: Estrogen receptor beta (Homo sapiens) (UniProt Q92731); experiment: qHTS assay to identify small molecule antagonists of the estrogen receptor beta (ER-beta) signaling pathway (AID 1259378; active = well fitted inhibition curve with a large enough effect in the signal ratio in the repeat runs, not every such curve was filed as active; the % refers to the signal ratio)
How it was run: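 ER-beta-UAS-bla HEK293T cells in 2% charcoal-stripped FBS medium treated with compound plus 1nM final 17-beta-estradiol for 16 hr at 37C. Beta-lactamase reporter read by FRET substrate fluorescence after 2 hours at room temperature.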

[18] = molecular target: Estrogen receptor (Homo sapiens) (UniProt P03372); experiment: qHTS assay to identify small molecule antagonists of the estrogen receptor alpha (ER-alpha) signaling pathway using the BG1 cell line in the presence of 0.1 nM 17-beta-estradiol (AID 1259244); note: nearly all actives have a fitted effect of over 50% in size
How it was run: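 Seeding of stripped-serum-adapted VM7Luc4E2 cells, 24 h attachment, compound transfer, then 0.1 nM final 17beta-estradiol; after 22 h incubation, ONE-Glo reagent and luminescence reading.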

[19] = qHTS assay to identify small molecule phospholipidosis (PLD) inducers (AID 1259344; active = well fitted curve in the direction sought with a large enough effect; an effect the other way counts as inactive or inconclusive)
How it was run: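 Image-based: LipidTOX Red pit count/intensity per well and per cell; HepG2, 24 h compound at 37 C, PFA fixation, Hoechst counterstain.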

[20] = molecular target: Estrogen receptor (Homo sapiens) (UniProt P03372); experiment: qHTS assay to identify small molecule agonists of the estrogen receptor alpha (ER-alpha) signaling pathway in the presence of an antagonist (AID 1259383; calls by dose curve; note: top concentration of the series differs between compounds; nearly all actives have a fitted effect of over 15% in size)
How it was run: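 ER-alpha agonism measured under antagonist challenge: 10.0nM ICI-182,780 (final) plus compound, 15 concentrations, 22hr, VM7Luc4E2 ERE-luciferase cells. Read by luminescence.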

Chain of Progesterone receptor (Homo sapiens) (P06401 whole entry, looked up): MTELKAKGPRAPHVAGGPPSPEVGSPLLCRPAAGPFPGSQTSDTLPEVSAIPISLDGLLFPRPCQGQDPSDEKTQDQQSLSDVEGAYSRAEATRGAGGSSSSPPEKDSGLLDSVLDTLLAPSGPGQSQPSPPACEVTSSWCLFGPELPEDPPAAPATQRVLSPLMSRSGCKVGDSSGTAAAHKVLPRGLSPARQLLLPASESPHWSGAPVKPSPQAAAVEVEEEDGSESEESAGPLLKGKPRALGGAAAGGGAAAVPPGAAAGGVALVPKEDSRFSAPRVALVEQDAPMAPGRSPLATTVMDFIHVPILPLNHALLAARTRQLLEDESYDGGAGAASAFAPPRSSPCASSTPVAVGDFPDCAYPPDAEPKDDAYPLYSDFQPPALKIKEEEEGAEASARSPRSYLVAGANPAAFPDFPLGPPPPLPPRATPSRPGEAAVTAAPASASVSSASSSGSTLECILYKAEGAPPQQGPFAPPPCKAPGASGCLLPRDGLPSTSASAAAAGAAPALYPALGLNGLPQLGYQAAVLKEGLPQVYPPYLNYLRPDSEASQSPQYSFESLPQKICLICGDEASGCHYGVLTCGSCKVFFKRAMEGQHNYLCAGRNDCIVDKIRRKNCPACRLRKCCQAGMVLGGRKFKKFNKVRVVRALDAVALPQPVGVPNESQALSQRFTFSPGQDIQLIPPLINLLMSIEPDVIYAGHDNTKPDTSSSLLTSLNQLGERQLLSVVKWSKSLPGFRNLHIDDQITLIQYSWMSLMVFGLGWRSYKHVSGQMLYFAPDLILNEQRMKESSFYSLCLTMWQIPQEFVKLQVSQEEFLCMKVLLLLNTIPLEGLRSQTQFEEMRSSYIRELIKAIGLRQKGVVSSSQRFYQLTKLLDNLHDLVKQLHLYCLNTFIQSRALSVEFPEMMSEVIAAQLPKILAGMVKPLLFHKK
Chain of Thyrotropin receptor (Homo sapiens) (P16473 whole entry, looked up): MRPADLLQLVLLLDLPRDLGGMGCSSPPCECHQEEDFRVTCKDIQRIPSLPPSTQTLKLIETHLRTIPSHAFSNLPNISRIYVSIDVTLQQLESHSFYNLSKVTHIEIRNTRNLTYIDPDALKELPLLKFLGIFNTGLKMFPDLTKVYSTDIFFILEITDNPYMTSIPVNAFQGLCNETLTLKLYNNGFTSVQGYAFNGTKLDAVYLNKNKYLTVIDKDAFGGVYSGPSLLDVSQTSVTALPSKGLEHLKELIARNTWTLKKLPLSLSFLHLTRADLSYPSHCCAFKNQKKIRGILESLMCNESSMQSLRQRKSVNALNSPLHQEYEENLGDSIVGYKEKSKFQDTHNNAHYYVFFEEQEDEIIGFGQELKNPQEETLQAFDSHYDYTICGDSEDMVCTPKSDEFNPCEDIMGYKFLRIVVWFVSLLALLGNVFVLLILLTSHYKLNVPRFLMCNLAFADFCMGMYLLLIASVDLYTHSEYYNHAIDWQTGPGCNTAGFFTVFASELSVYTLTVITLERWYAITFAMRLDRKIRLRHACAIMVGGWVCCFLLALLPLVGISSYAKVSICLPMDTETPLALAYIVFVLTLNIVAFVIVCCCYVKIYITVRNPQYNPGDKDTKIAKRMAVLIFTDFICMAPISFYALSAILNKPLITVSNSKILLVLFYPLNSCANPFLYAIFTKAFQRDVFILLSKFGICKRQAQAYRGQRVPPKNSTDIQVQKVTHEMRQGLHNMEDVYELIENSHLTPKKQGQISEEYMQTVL
Chain of Estrogen receptor beta (Homo sapiens) (Q92731 whole entry, looked up): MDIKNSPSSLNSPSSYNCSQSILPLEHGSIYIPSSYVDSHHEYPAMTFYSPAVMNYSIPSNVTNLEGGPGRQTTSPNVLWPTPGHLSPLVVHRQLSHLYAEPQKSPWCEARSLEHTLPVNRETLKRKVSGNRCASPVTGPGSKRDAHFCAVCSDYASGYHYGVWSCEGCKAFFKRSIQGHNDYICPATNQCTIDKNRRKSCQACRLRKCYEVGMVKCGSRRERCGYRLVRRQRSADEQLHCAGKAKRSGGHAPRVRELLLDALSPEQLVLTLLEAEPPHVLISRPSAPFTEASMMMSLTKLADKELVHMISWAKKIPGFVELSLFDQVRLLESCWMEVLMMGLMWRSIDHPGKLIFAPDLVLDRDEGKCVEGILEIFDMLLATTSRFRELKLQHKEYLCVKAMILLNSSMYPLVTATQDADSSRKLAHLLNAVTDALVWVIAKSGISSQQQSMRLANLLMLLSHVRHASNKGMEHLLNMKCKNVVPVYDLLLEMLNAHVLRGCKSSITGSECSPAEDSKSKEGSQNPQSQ
Chain of Estrogen receptor (Homo sapiens) (P03372 whole entry, looked up): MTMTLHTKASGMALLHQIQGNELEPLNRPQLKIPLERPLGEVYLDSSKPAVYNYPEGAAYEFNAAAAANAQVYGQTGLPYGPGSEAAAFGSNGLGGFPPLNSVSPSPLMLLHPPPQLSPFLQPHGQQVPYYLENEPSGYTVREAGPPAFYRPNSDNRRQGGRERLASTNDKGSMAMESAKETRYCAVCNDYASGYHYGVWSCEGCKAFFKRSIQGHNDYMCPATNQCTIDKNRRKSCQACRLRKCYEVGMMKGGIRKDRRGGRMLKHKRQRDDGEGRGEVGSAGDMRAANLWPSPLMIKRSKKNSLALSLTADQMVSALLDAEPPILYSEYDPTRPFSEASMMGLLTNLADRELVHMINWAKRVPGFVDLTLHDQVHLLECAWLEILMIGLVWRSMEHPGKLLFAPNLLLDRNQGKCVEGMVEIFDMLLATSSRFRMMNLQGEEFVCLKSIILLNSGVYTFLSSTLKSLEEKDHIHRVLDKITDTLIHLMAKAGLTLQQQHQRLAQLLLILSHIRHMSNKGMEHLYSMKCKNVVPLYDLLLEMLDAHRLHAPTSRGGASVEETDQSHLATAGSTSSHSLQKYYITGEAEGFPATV
Chain of Androgen receptor (Homo sapiens) (P10275 whole entry, looked up): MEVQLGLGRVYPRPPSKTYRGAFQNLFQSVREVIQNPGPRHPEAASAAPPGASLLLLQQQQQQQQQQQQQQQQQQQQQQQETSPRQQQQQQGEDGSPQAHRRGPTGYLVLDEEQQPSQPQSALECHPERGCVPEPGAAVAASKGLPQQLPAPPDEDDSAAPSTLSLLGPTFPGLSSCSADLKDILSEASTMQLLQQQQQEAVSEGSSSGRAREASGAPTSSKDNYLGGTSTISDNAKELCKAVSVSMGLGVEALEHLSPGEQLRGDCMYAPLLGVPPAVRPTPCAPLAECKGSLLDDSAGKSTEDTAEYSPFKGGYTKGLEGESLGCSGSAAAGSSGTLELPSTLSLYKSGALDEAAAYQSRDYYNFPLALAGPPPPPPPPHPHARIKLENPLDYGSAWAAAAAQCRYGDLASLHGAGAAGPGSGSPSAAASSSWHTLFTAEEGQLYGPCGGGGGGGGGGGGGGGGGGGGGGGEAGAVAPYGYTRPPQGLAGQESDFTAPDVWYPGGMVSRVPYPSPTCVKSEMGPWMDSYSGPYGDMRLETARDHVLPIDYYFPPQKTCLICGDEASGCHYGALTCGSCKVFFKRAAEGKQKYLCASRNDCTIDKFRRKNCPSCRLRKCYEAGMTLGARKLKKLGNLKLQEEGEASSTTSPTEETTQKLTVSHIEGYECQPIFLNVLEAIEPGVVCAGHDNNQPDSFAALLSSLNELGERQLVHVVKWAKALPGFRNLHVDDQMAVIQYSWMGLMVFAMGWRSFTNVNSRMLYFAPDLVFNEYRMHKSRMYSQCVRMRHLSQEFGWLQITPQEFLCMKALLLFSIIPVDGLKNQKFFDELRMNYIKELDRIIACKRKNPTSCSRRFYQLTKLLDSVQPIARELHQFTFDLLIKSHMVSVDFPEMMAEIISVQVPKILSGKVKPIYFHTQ

Row | Compound | Potency [1] | Potency [2] | Potency [3] | Potency [4] | Potency [5] | Potency [6] | Potency [7] | Potency [8] | Potency [9] | outcome [10] | Potency [11] | Potency [12] | Potency [13] | Potency [14] | Potency [15] | Potency [16] | Potency [17] | Potency [18] | outcome [19] | Potency [20]
1 | C=CCSSCC=C | inactive | inactive | inactive | inactive | inactive | inactive | inactive | inactive | inactive | inactive | inactive | inactive | inactive |  |  |  |  |  |  | 
2 | CC(Cl)C(=O)O (stereo not given) | inactive | inactive |  | inactive | inactive | inactive | inactive | inactive | inactive | inactive | inactive | inactive | inactive | inactive |  |  |  |  |  | 
3 | CC(C)(C#N)C(C)(C)C#N | inactive | inactive | inactive | inactive | inactive |  | inactive |  | inactive | inactive | inactive | inactive | inactive |  | inactive | inactive | inactive |  |  | 
4 | O=[N+]([O-])O[C@H]1CO[C@H]2[C@@H]1OC[C@H]2O[N+](=O)[O-] |  | inactive | inactive | inactive | inactive | inactive | inactive |  | inactive | inactive | inactive | inactive | inactive |  |  | inactive | inactive | inactive | inactive | inactive
5 | CCCCOC(=O)CCC(=O)OCCCC | inactive | inactive | inactive | inactive | inactive | inactive | inactive |  | inactive | inactive | inactive | inactive | inactive |  |  | inactive | inactive |  |  | 
6 | Cc1ccc(N)c(C)c1 | inactive | inactive | inactive | inactive | inactive | inactive | inactive | inactive |  |  |  | inactive |  |  |  | inactive | inactive |  |  | 
7 | Clc1ccc(Cl)c(Cl)c1 | inactive | inactive |  | inactive | inactive | inactive | inactive | inactive | inactive | inactive | inactive | inactive |  |  |  | 59.5 µM (active) and inactive | inactive |  |  | 
8 | CCc1cnc(C2=NC(C)(C(C)C)C(=O)N2)c(C(=O)O)c1 (stereo not given) | inactive | inactive | inactive |  | inactive | inactive | inactive | inactive | inactive | inactive | inactive | inactive | inactive |  | inactive |  |  |  |  | 
9 | CCOP(=O)(SC(C)CC)N1CCSC1=O (stereo not given) | inactive | inactive |  | inactive | inactive | inactive | inactive | inactive | inactive | inactive | inactive | inactive | inactive |  | inactive |  |  |  |  | 
